# An excerpt weighted towards active compounds, which were near 0.97% of everything screened.
# MMP-13 inhibitor – MMP13 (human) collagenase inhibition; hit rate 0.07% among 65,000; MMP-13 fTHP FRET cleavage, Mca fluorescence; AID 570; P45452; inhibition, % at 4 µM;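 active means inhibition above the mean of compound-free control plate wells plus 3 SD, cut at about 14% in these data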;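 further: 0% = DMSO wells and 100% = wells with reference MMP-13 inhibitor after basal subtraction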
# ROCK2 inh – inhibitors of human Rho kinase 2. O75116. purified ROCK2, Kinase-Glo ATP depletion luminescence. inhibition, % at 6 µM. hit rate 0.35% among 60,000;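 active means inhibition above the screen-wide mean inhibition plus 3 SD, cut at about 18% in these data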;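 further: plate controls were DMSO wells for no effect and Y-27632 control wells after no-enzyme background subtraction for full effect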
# Htt clearance – compounds clearing mutant huntingtin protein; HeLa Exon1htt(103Q)mCFP, aggregate imaging; zero = plate's median compound well; inhibition, % at 1.5 µM; hit rate 0.42% among 47,000; AID 853;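 active means inhibition of aggregate fluorescence above about 70%, also judged a hit by eye on the cell image, limit read from the data, passing the limit was not always enough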;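 further: cells exposed to compound for three days before fixation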
# SKBR3 24h inh – SK-BR-3 proliferation inhibitors; SK-BR-3 viability, CellTiter-Glo ATP luminescence, 24 h; active compounds read low; viability, % at 10 µM; hit rate 0.47% among 41,000;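 active means viability at or below the median of all test compounds minus 3 SD, in both replicates if run twice, cut at about 45% in these data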;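 further: 100% = median untreated cell wells and 0% = median positive control drug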
# Hsp90 block – displaces geldanamycin probe from tumor Hsp90; P07900; NCI-N417 lysate Hsp90, Cy3B-geldanamycin FP displacement; inhibition, % at 30 µM; hit rate 0.35% among 64,000; AID 429;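 active means inhibition above 50%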;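 further: 0% = tracer plus lysate wells and 100% = tracer alone without lysate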
# PKA inh – PKA (human) kinase inhibition | P17612 | PKA Kemptide phosphorylation, Kinase-Glo ATP luminescence | inhibition, % at 6 µM | hit rate 0.1% among 65,000;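 active means inhibition above the screen-wide mean inhibition plus 3 SD, cut at about 21% in these data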
# Starred values were filed as active, the others as inactive; i = inactive; / = no result given.
SMILES,MMP-13 inhibitor,ROCK2 inh,Htt clearance,SKBR3 24h inh,Hsp90 block,PKA inh
CCc1ccc(CNc2ccc(N3CCN(C(C)=O)CC3)cc2)cc1,-16.3,4.4,-32.5,106.7,57.4*,3.0
COc1cc(NCCCC(C)=NO)c2nccc(Cl)c2c1,/,/,/,/,1.3,/
COc1cc(NS(=O)(=O)c2ccc([N+](=O)[O-])cc2[N+](=O)[O-])c2ncccc2c1,/,/,/,/,26.0,/
Cc1ccc(CNC(=O)Cn2c(=O)oc3ccccc32)o1,0.7,6.3,/,38.0*,2.3,12.8
COc1ccc(S(=O)(=O)Nc2ccc3c(c2)OCO3)cc1C(=O)O,-2.6,4.5,/,84.5,-2.9,7.4
Cc1onc(-c2ccccc2)c1C(=O)N1CCN(CCc2ccccc2)CC1,-2.2,6.2,-18.9,88.5,-2.2,9.1
CCCc1cc(=O)[nH]c(SCC(=O)c2c(N)n(C)c(=O)n(C)c2=O)n1,2.8,/,/,34.1*,/,5.8
COc1cccc2c1C(=O)c1c(O)c3c(c(O)c1C2=O)C[C@@](O)(C(=O)CO)C[C@@H]3O[C@H]1C[C@H](N)[C@H](O)[C@H](C)O1,9.7,7.7,/,93.8,73.5*,-0.5
COc1ccc(OC)c(N2Cc3cc(C)c(C)cc3C2)c1,6.8,2.8,-83.6,115.9,-11.6,4.7
Cc1cc(SCC(N)=O)nc(SCC(=O)c2ccccc2)n1,-5.0,-4.2,5.3,104.9,90.6*,-1.7
CC1CCN=C(N)S1 (stereo unspecified),/,/,/,/,-1.9,/
CC(C)(C)c1ccc(S(=O)(=O)/C=C/C#N)cc1,/,/,/,/,-1.3,/
COC(=O)c1ccc(CSc2ccc3nnc(-c4ccc(OC)c(OC)c4)n3n2)o1,1.3,-1.1,/,/,-2.5,-2.8
Cc1csc2ncc(C(=O)NCc3ccc4c(c3)OCO4)c(=O)n12,15.9*,2.5,/,/,-3.9,3.7
CCOC(=O)C1=C(CSc2nc(-c3ccncc3)ccc2C#N)OC(N)=C(C#N)C1c1cccnc1 (stereo unspecified),-6.1,20.8*,/,62.2,-5.2,5.4
NC(=O)c1sc2nc3c(c(-c4ccco4)c2c1N)CCC3,-2.1,35.1*,52.5,87.4,-7.2,9.3
CCc1ccc(CN2CCN(C(=O)c3cccc(OC)c3OC)CC2)cc1,/,/,27.0,/,/,/
c1ccc(Cn2ncc3c2ncn2nc(-c4ccncc4)nc32)cc1,2.3,8.7,/,94.6,1.0,48.5*
COc1ccc(NC(=O)CN(c2ccc(C)cc2)S(C)(=O)=O)c(OC)c1,2.6,-4.2,1.3,/,2.4,-6.6
CCN1C(=O)c2cccc3c(NC(=O)c4ccc(S(=O)(=O)N(C)C)cc4)ccc1c23,2.4,7.7,/,78.8,-3.4,10.4
COc1ccc(C2(NC(C)=O)CCN(C(=O)c3cccs3)CC2)cc1,/,/,49.8,/,/,/
Cc1ccccc1Nc1cc2ccccc2c(=O)[nH]1,-6.9,4.5,/,78.3,78.6*,2.2
Cc1nccn1-c1cc(C(C)C)c(C#N)c2nc3ccccc3n12,-10.3,0.0,/,98.4,4.8,-2.2
COc1ccc2[nH]c(=O)c(CN(Cc3ccccc3OC)Cc3nnnn3CC3CCCO3)cc2c1 (stereo unspecified),-64.7,3.5,/,/,-0.1,1.1
CN(C)C(=O)N1CCN(C(=O)N2CCOCC2)CC1,/,/,60.0,/,/,/
SMILES,MMP-13 inhibitor,ROCK2 inh,Htt clearance,SKBR3 24h inh,Hsp90 block,PKA inh
CCC(=O)Nc1ccc(C(=O)Cn2nc(C(=O)O)c3ccccc3c2=O)cc1,4.5,32.6*,/,/,-9.5,11.3
CN1CCc2cc(Cl)c(O)cc2[C@@H](c2ccccc2)C1,/,/,/,/,-0.5,/
COc1cc2c(cc1OC)C(C)N(C(=O)C1COc3ccccc3O1)CC2 (stereo unspecified),-226.9,4.3,/,/,0.7,4.7
CC(=O)N1CCN(c2ccc(NCc3ccc(C)cc3)cc2)CC1,1.9,2.8,-17.0,101.2,27.8,10.4
CCCC(=O)C1=C(c2ccccc2)C(C#N)(C#N)C(C#N)=C1N,-4.0,4.2,30.8,99.6,10.6,-4.5
Cc1ccc(CCNc2ccccc2C)cn1,/,/,57.4,/,/,/
CN(C)/C=N/c1sc2c(c1C#N)CCC2,-1.3,3.7,11.1,/,-1.2,3.8
Cc1noc(C)c1CSCC(=O)OCC(=O)NC1CCCCC1,0.0,/,/,32.4*,/,6.5
CS(=O)(=O)NCCSc1nnnn1-c1ccccc1,1.4,-0.3,-38.1,93.1,2.4,-1.1
CCN(CC(=O)NC)S(=O)(=O)c1ccc(Br)cc1,1.5,-5.9,33.7,91.0,-1.6,-6.8
COc1ccc(S(=O)(=O)Nc2ccc3c(c2)OCO3)cc1OC,1.0,2.0,/,95.9,50.9*,1.8
O=C(CSc1ncnc2c1oc1ccccc12)Nc1ccc2c(c1)OCCO2,3.8,-0.2,72.7*,55.8,-4.4,4.1
O=C(Nc1ccc2c(c1)OCO2)N1CCN(S(=O)(=O)c2ccc(Cl)cc2)CC1,1.0,1.1,77.3*,89.8,1.6,-0.8
COC(=O)C1(c2ccccc2)NC(c2cccs2)C2C(=O)N(c3ccccc3)C(=O)C21 (stereo unspecified),/,/,22.5,/,/,/
CCCCC(CC)Cn1c2nc3ccccc3nc2c2c(=N)oc(C)nc21 (stereo unspecified),-3.3,/,/,38.2*,-18.0,6.3
Cc1ccc(CNC(=O)CSc2n[nH]c(N)n2)cc1,-1.1,3.4,82.2*,82.8,1.1,2.4
Cc1ccc2nc(NC(=O)Cn3cc4c(n3)CCCCC4)sc2c1,0.7,-1.3,-117.1,/,0.8,-4.6
CC1(C)Cc2c(c(-c3ccco3)nc3n[nH]c(N)c23)CO1,1.1,1.6,29.6,103.3,-6.7,30.6*
Cc1ccc(C2CC(C(F)F)n3ncc(C(=O)Nc4cnn(Cc5ccccc5C)c4)c3N2)cc1 (stereo unspecified),2.8,2.0,/,32.1*,-3.8,0.3
CCC(CC)NCCCNc1cc(OC)cc2cccnc12,/,/,/,/,9.6,/
CC(C)(C)OC(=O)N[C@@H](Cc1ccccc1)c1nnc(S(=O)(=O)Cc2ccccc2)o1,2.3,4.4,/,97.9,-1.6,8.7
O=C(N1CCOCC1)N1CCCC(c2nc(-c3cccs3)no2)C1 (stereo unspecified),-0.9,1.9,50.1,/,2.9,-1.2
O=C(Nc1ccncc1)C1CCCN(S(=O)(=O)c2cccc3cccnc23)C1 (stereo unspecified),0.3,75.3*,30.9,/,-0.5,10.8
CC(C)[C@@H]1NC(=O)[C@H](CCCCN)NC(=O)[C@@H](Cc2c[nH]c3ccccc23)NC(=O)[C@H](Cc2ccc(O)cc2)NC(=O)[C@H](C)N(C)C(=O)[C@H](Cc2ccccc2)NC1=O,/,/,/,/,-2.9,/
CC(=O)N1CCc2cc(Br)cc(S(=O)(=O)N3CCCCCC3)c21,-4.3,-1.6,-22.9,40.7*,-5.2,1.7
SMILES,MMP-13 inhibitor,ROCK2 inh,Htt clearance,SKBR3 24h inh,Hsp90 block,PKA inh
CC(=O)Oc1cc2oc(=O)cc(C)c2cc1OC(C)=O,-184.9,-0.3,/,/,57.8*,-3.0
CCNC(=O)[C@H]1O[C@@H](n2cnc3c(N)nc(NCCc4ccc(CCC(=O)O)cc4)nc32)C(O)[C@H]1O (stereo partly specified),/,/,/,/,4.0,/
Cc1ccc(O)c(/C=N/NC(=O)C2=NNC(c3ccccc3)(c3ccccc3)C2)c1,/,/,71.1*,/,/,/
CCC(C)(C)NCCCCCNc1cc(OC)cc2cccnc12,/,/,/,/,-0.2,/
CN1CCc2c(cc(O)c(O)c2Cl)C(c2cccc(Cl)c2)C1 (stereo unspecified),/,/,/,/,81.0*,/
O=C(Nc1ccc2oc(-c3cccnc3)nc2c1)c1cccnc1,-18.2,15.4,-35.8,87.0,-2.6,11.5
COCc1nnc(NC(=O)c2ccc(NC(C)=O)cc2)s1,2.7,-2.8,84.2*,/,-1.8,-7.2

# Screening results deposited in PubChem by several laboratories.
